Sampled rows, rich in hits. Any-hit rate of the full collection: about 2.4%.
Pol beta inh – qHTS Assay for Inhibitors of DNA Polymerase Beta; P06746; Pol beta primer extension/strand displacement, fluorescence kinetic; Potency, µM (top dose mostly 114 µM), for the others: at the highest dose activity change, negative = inhibition, most hits filed as inhibitors; 340,000 compounds, 1.3% hits; AID 485314, 2010; also: % is scaled to controls: 0 for no effect and ±100 for the full control effect
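10 nM enzyme + cpd, 15 min RT; start with substrate 50 nM final; read 0 min and after 10 min RT. Corrected, normalized data; 4-parameter Hill curve fit.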
TDP1 block – qHTS Assay for Inhibitors of Tyrosyl-DNA Phosphodiesterase (TDP1). recombinant TDP1, AlphaScreen DNA substrate cleavage. 350,000 compounds, 0.28% hits. Tyrosyl-DNA phosphodiesterase 1 (Homo sapiens), Q9NUW8. AID 485290, 2010. Potency, µM (top dose mostly 130 µM), for the others: top-dose activity change, negative = inhibition, most hits filed as inhibitors; also: % is scaled to controls: 0 for no effect and ±100 for the full control effect; nearly all actives have a fitted effect of over 40% in size
Target sequence (Q9NUW8 whole entry, looked up): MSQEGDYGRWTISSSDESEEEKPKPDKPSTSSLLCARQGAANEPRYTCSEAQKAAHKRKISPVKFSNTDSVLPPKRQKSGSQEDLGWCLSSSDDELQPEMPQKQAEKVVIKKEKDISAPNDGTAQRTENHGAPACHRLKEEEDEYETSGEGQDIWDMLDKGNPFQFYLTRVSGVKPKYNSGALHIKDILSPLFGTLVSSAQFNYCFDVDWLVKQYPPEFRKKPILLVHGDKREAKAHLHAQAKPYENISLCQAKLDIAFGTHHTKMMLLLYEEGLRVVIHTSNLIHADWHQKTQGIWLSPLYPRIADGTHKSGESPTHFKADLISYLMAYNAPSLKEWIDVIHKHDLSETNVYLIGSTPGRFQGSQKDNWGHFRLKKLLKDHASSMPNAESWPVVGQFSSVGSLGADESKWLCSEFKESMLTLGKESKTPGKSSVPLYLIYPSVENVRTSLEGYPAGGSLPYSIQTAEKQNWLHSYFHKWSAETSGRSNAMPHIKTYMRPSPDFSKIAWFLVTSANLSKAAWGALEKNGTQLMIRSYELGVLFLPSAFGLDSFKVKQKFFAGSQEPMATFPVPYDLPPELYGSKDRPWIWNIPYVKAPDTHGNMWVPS
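Here, a 5' biotin and 3' phosphotyrosine-FITC DNA oligonucleotide reports Tdp1 activity: intact substrate bridges AlphaScreen beads, while cleavage leaves a 3' phosphate and drops signal. All incubations at room temperature.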
Pol kappa inh-1 – qHTS for Inhibitors of Polymerase Kappa; DNA polymerase kappa (Homo sapiens), Q9UBT6; purified Pol kappa, fluorescent DNA synthesis assay, 10 min; Potency, µM (series often up to 107 µM), for inactives: at the top dose activity, negative = inhibition, most hits filed as inhibitors; 400,000 compounds, 0.53% hits; AID 588579, 2011; also: % is scaled to controls: 0 for no effect and ±100 for the full control effect
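Enzyme at 10 nM met test compounds for 15 min at room temperature. Substrate addition (50 nM final) began the reaction, which was monitored by fluorescence at 0 and 10 min.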
Pol iota inh – qHTS for Inhibitors of Polymerase Iota. Pol iota fluorescent replication assay, 10 min. DNA polymerase iota (Homo sapiens), Q9UNA4. 390,000 compounds, 1% hits. Potency, µM (highest dose often 115 µM), inactives show top-dose activity, negative = inhibition, usual class: inhibitors
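Fluorescent replication assay read twice, at 0 min and 10 min after adding 50 nM (final) substrate. Enzyme (10 nM) and compounds were first incubated 15 min at room temperature; enzyme-free buffer wells were negative controls.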
Pol eta inh-1 – qHTS for Inhibitors of Polymerase Eta; 390,000 compounds, 1.2% hits; recombinant Pol eta, fluorescent DNA replication assay; Potency, µM (highest dose often 114 µM), for inactives: at the top dose activity change, negative = inhibition, hits mostly inhibitors; AID 588591, 2011; DNA polymerase eta (Homo sapiens), Q9Y253; also: % is scaled to controls: 0 for no effect and ±100 for the full control effect
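Pol eta (10 nM) was preincubated with compounds for 15 min at room temperature, after which fluorescent replication substrate (50 nM final) was added to start the reaction. Fluorescence was read kinetically at 0 and 10 min.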
FEN1 inhibitor – qHTS Assay for the Inhibitors of Human Flap endonuclease 1 (FEN1) | AID 588795, 2011 | Potency, µM (titrated, usually from 114 µM), inactives show top-dose activity change, negative = inhibition, usual class: inhibitors | P39748 | 390,000 compounds, 0.35% hits | Recombinant FEN1 flap cleavage, fluorescence, 15 min; also: % is scaled to controls: 0 for no effect and ±100 for the full control effect; nearly all actives have a fitted effect of over 65% in size
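Compounds are tested as a concentration series against 10 nM FEN1; after a 15 min room-temperature preincubation, 50 nM substrate starts cleavage, with plate reads at 0 and 15 min. Normalized responses are fitted by a Hill equation.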
PGK validate – qHTS for inhibitors of Phosphogylcerate Kinase: Hit Validation Screen; Potency, µM (highest dose often 57.5 µM), for inactives: at the highest dose activity change, negative = inhibition, hits mostly inhibitors; 500 compounds, 79% hits; TbPGK coupled GAPDH assay, Kinase-Glo luminescence; shares compounds with Pol kappa inh-1; also: % is scaled to controls: 0 for no effect and ±100 for the full control effect; nearly all actives have a fitted effect of over 65% in size
POLI cherry-pick – qHTS for Inhibitors of Polymerase Iota: Confirmatory Assay for Cherry-picked Compounds; shares compounds with Pol kappa inh-1; AID 720496, 2013; Pol iota primer extension, TAMRA/BHQ fluorescence; 1,500 compounds, 77% hits; Potency, µM, usual class: inhibitors
Pol kappa inh-2 – qHTS for Inhibitors of Polymerase Kappa: Confirmatory Assay for Cherry-picked Compounds | 920 compounds, 76% hits | Potency, µM, most hits filed as inhibitors | shares compounds with Pol eta inh-1 | purified Pol-kappa, fluorescent strand-displacement substrate | AID 720501, 2013
Pol eta inh-2 – qHTS for Inhibitors of Polymerase Eta: Confirmatory Assay for Cherry-picked Compounds. shares compounds with Pol eta inh-1. Pol eta primer extension, TAMRA/BHQ fluorescence, 10 min. Potency, µM, actives largely listed as inhibitors. 2,600 compounds, 64% hits
Numbers without * were called inactive; ? = inconclusive; nt = no result given; [ ] = dose if it differs, or a comment. Calls follow the shape of the dose curve; as a rule, active = well fitted curve in the direction sought with a large enough effect; inconclusive = small, poorly fitted or top-dose-only effect, or another doubt; inactive = no such curve, though single readings can be large; an effect the other way counts as inactive or inconclusive. Potency is read from the fitted curve at half-maximal effect.

SMILES	Pol beta inh	TDP1 block	Pol kappa inh-1	Pol iota inh	Pol eta inh-1	FEN1 inhibitor	POLI cherry-pick	Pol eta inh-2	others
O=C(COC(=O)c1c2c(nc3ccccc13)/C(=C\c1ccco1)CC2)NC1CCCC1	nt	nt	22µM*	6.3µM*	3.5µM*	?	19*	27*	Pol kappa inh-2=12*
Cc1cc(C)nc(SCC(=O)Nc2ccccc2[N+](=O)[O-])n1	23%	0%	-9%	14%	0%	-6%	nt	nt
CSc1nsc(/C=C/Nc2ccc(C(=O)O)cc2)c1C#N	32µM*	7%	-9%[60.1 µM]	56%	28µM*	-7%	75*	43*
O=c1cc(Br)c(O)c(Br)cc1Br	nt	nt	50µM*	4.5µM*	18µM*	?	?	60*
CCCSc1oc(-c2ccco2)nc1S(=O)(=O)c1ccc(Cl)cc1	-19%	-6%	-18%	?	-5%	-10%	nt	nt
O=C(CCCN1C(=O)/C(=C/c2ccco2)SC1=S)Nc1ccccc1C(=O)O	-122%	nt	?	22µM*	11µM*	?	34*	19*	Pol kappa inh-2=8.4*
COc1ccccc1NC(=O)C1=C(C)Nc2ncnn2C1c1ccc[nH]1 (stereo not given)	16µM*	-10%	5%[60.1 µM]	79µM*	32µM*	?	60*	60*
COc1ccc(OC)c(N2C(=O)[C@@H]3C(c4ccccc4Cl)=NO[C@@H]3C2=O)c1	-88%	nt	20µM*	3.5µM*	1.3µM*	50µM*	17*	17*	PGK validate=5.8µM*
CCN1C(=O)[C@H]2[C@H]3[C@H](O)[C@H](O)C/C(=N/OC[C@@H](O)COCc4ccco4)[C@H]3CC[C@@H]2C1=O	nt	8%[21 µM]	nt	nt	nt	nt	nt	nt
COc1ccc(/C=N/NC(=O)c2cc(O)c(O)c(O)c2)cc1Cn1cc([N+](=O)[O-])cn1	0.56µM*	-5%	4µM*	3.2µM*	2.8µM*	?	8.4*	15*	PGK validate=?
O=C(Nc1ccc(Cl)cc1Cl)[C@@H]1CC=C[C@@H]2CCN(C3CCCCC3)C(=O)[C@@H]21	nt	nt	2%	4%	nt	14%	nt	nt
O=c1nc2s/c(=C\c3ccco3)c(=O)n2nc1Cc1ccc(F)cc1	2.8µM*	?	20µM*	10µM*	7.1µM*	?	38*	30*
COc1cc(/C=C(\C#N)c2nc3ccccc3[nH]2)ccc1OCc1ccc(F)cc1	11µM*	-14%	-21%	?	79µM*	?	67*	?
O=C(C[n+]1ccccc1Br)c1ccc(Cl)cc1	nt	nt	-11%	-15%	nt	-19%	nt	nt
CCOC(=O)c1cnc2ccc(OC(F)(F)F)cc2c1Nc1ccccc1C(=O)O	21%	11%	2%	1%	-14%	-6%	nt	nt	PGK validate=-17%
OCc1ccc(-c2ccc(-c3ccc(CO)s3)o2)s1	nt	11%	?	nt	nt	nt	nt	nt
C[N+]1(CC(=O)c2ccc(Oc3ccc(C(=O)C[N+]4(C)CCOCC4)cc3)cc2)CCOCC1	nt	nt	-23%	?	nt	-10%	nt	nt
O=C(CSc1n[nH]c(=O)[nH]c1=O)Nc1ccc2c(c1)C(=O)c1ccccc1C2=O	2.8µM*	nt	-42%	?	8.9µM*	28µM*	27*	19*	PGK validate=3.3µM*;Pol kappa inh-2=24*
COc1cc(N(C)C)ccc1/C=C/c1ccnc2ccccc12	nt	nt	-26%	-17%	nt	-6%	nt	nt
COc1ccc(NC(=O)CN(C)C(=O)c2cccc(-n3cccc3)c2)cc1	nt	2.5µM*	45µM*	13µM*	11µM*	-12%	30*	67*
CCN(CC)S(=O)(=O)c1cccc(C(=O)N/N=C/c2ccc(O)c(O)c2O)c1	-2%	6%	?	?	?	?	?	nt
O=C(O)C(c1ccccc1)N1C(=O)/C(=C\c2ccc(-c3ccccc3Cl)o2)SC1=S (stereo not given)	?	nt	-12%	11µM*	40µM*	50µM*	60*	38*	PGK validate=8.2µM*;Pol kappa inh-2=11*
N#Cc1ccccc1N1CCN(C(=O)c2ccc(NC(=O)c3ccc(Br)o3)cc2)CC1	nt	nt	71µM*	22µM*	22µM*	-7%	?	76*	Pol kappa inh-2=?
CCn1c2ccccc2c2cc(NC(=O)COC(=O)c3ccc(NC(=O)CC#N)cc3)ccc21	nt	nt	22µM*	22µM*	?	?	?	60*
COc1ccc(C(=O)N2CCN(Cc3cc(OC)ccc3OC)CC2)cc1	25%	5%	4%	30%	?	-1%	nt	nt
SMILES	Pol beta inh	TDP1 block	Pol kappa inh-1	Pol iota inh	Pol eta inh-1	FEN1 inhibitor	POLI cherry-pick	Pol eta inh-2	others
COC(=O)c1ccc(NC(=O)CN2C(=O)c3cccc4cccc2c34)cc1	3%	0%	-15%	19%	-14%	-5%	nt	nt
Cc1cccc(C(=O)OCC(=O)c2ccc3c(c2)OCO3)c1O	5%	-4%[56.1 µM]	-10%	13%	-8%	-1%	nt	nt
CCc1cccc2c3c([nH]c12)[C@@](CC)(CC(=O)O)OCC3	nt	4%[56.1 µM]	1%[19.4 µM]	nt	nt	nt	nt	nt
Cc1cc2c(cc1NC(=O)c1ccc(C(C)(C)C)cc1)n(C)c(=O)c(=O)n2C	2%	6%	-17%	16%	-21%	19%	nt	nt
C=C(C)C(=O)Nc1cccc(C2=NOC3(C2)C[C@@H](C(N)=O)N(C(=O)CC(c2ccccc2)c2ccccc2)C3)c1 (stereo not given in full)	13µM*	18µM*	35µM*	?	4µM*	-13%	75*	30*	PGK validate=3.3µM*
O=C1CCCC2=C1C(c1ccc(O)c(O)c1)Nc1ccc3ncccc3c12 (stereo not given)	11µM*	nt	40µM*	13µM*	35µM*	?	?	?
COc1ccc(N2Cc3cccc(C(=O)Nc4cccc(F)c4)c3C2=O)cc1	14µM*	?	?	79µM*	nt	4%	38*	76*	Pol kappa inh-2=12*
